Assay outcomes (PubChem)
VP16 counter – counter-screen for ROR gamma inhibitors: Gal4-VP16 reporter. Drosophila S2 Gal4-VP16 UAS-luciferase, luminescence, 20 h. Potency, µM (series often up to 53.6 µM), without a hit: at the top dose activity, negative = inhibition, most hits filed as inhibitors. 3.5% of 310,000 active. AID 2546;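 also: Gal4-VP16 expression switched on by copper sulfate through the metallothionein promoter; nearly all actives have a fitted effect of over 50% in size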
Tau fibril FP – blocks human tau fibril formation measured by polarization | AID 1468 | Potency, µM (highest dose often 57.7 µM), without a hit: at the highest dose activity, negative = inhibition, most hits filed as inhibitors | 0.39% of 280,000 active | P10636 | K18 P301L tau heparin fibrillization, Alexa594 FP, 6 h; also: nearly all actives have a fitted effect of over 55% in size
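Heparin (20 uM) drove fibril formation of recombinant tau K18 P301L, 15 uM unlabeled with 0.24 uM Alexa 594 label, for 6 hr at 37 C in 100 mM sodium acetate pH 7. Fluorescence polarization (555/632 nm) read 1 hr after 30 uM ThT.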
Tau fibril ThT – tau fibrillization inhibition (ThT binding). recombinant tau K18 P301L, heparin-induced fibrillization, ThT fluorescence. Potency, µM (doses to about 57.4 µM), for inactives: at the highest dose activity, negative = inhibition, actives largely listed as inhibitors. 2.1% of 270,000 active; also: nearly all actives have a fitted effect of over 55% in size
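Aggregation was driven by heparin (20 uM final) acting on recombinant tau […] bearing P301L in 100 mM sodium acetate pH 7; fibrils were detected with Thioflavin T.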
RORgamma inh – blocks mouse ROR gamma transcriptional activity. Drosophila S2 Gal4-RORgamma UAS-luciferase reporter, 20 h. Potency, µM (titrated, usually from 53.6 µM), for inactives: top-dose activity change, negative = inhibition, actives largely listed as inhibitors. 5.4% of 310,000 active. AID 2551; also: nearly all actives have a fitted effect of over 60% in size
Target sequence (P51450 whole entry, looked up, the tested form may be a part): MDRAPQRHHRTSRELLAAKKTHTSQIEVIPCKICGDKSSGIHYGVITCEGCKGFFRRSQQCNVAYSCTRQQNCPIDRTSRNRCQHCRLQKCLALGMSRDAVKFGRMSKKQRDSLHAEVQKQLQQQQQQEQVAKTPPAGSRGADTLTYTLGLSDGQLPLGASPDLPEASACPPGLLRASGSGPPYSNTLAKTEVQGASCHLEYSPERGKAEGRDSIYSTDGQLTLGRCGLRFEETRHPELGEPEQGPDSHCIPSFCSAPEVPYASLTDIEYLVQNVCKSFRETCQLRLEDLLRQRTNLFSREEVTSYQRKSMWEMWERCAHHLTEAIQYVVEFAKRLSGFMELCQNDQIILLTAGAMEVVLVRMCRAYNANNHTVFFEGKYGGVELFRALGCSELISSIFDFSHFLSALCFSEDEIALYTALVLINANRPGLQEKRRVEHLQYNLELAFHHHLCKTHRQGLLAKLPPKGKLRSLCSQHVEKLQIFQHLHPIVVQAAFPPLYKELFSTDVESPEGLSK
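ROR gamma transcriptional activity was tracked as Gal4-UAS luciferase output in stably transfected Drosophila Schneider cells, with compound added 1 hr before 700 uM copper sulfate induction and a 20 hr ambient-temperature incubation.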
Tau fluor counter – counter-screen for tau fibril formation inhibitors. tau K18 P301L Alexa594 fluorescence, heparin fibrillization. Potency, µM (highest dose often 57.7 µM), inactives show at the top dose activity change, negative = decrease. 0.93% of 280,000 active; also: nearly all actives have a fitted effect of over 55% in size
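Human tau K18 P301L (15 uM unlabeled, 0.24 uM Alexa 594-labeled) in 100 mM sodium acetate pH 7 with 20 uM heparin, 6 hr at 37 C. ThT 30 uM added, 1 hr ambient; Alexa 594 FP and total fluorescence read at 555/632 nm.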
Starred values were filed as active, the others as inactive; ? = inconclusive; nt = no result shown; [ ] = dose if it differs, or a comment. In the library only some 7.3% were active in any assay of this set; here they are far more common. Calls follow the shape of the dose curve; as a rule, active = well fitted curve in the direction sought with a large enough effect; inconclusive = small, poorly fitted or top-dose-only effect, or another doubt; inactive = no such curve, though single readings can be large; an effect the other way counts as inactive or inconclusive. % is scaled to controls: 0 for no effect and ±100 for the full control effect; potency is read from the fitted curve at half-maximal effect.

SMILES	VP16 counter	Tau fibril FP	Tau fibril ThT	RORgamma inh	Tau fluor counter
CCOC(=O)c1cnc(-n2nc(C)cc2C)nc1N1CCOCC1	11µM*	-3%	1%	10%	3%
Cc1ccc(C)c(N2CC(=O)N(c3cc(C)ccc3C)CC2=O)c1	2%	2%	-3%	-31%	5%
C=CCNC(=S)NNc1nc2c(c(=O)[nH]1)C1(CCCCC1)Cc1ccccc1-2	1.8µM*	?	-6%	1µM*	?
CCOC(=O)c1cnc(-n2nc(C)cc2C)nc1Nc1ccccc1OC	2.2µM*	7%	-7%	1.3µM*	-5%
COc1ccc(C(=O)Oc2c(CN3CCOCC3)cc(Cl)c3cccnc23)cc1	6.3µM*	-1%	-16%	6.3µM*	-17%
CCOC(=O)C1(Cc2ccccc2)CCN(Cc2ccon2)CC1	-5%	-6%	-15%	1%	-7%
Cc1ccccc1OCC(=O)N/N=C/c1ccc([N+](=O)[O-])o1	11µM*	8%	-17%	2.5µM*	-15%
Cc1cc(C)c2c(=O)n(CC(=O)Nc3cccc(Cl)c3C)sc2n1	3.2µM*	20µM*	nt	?	?
CC(C)(Sc1cc(C(C)(C)C)c(O)c(C(C)(C)C)c1)Sc1cc(C(C)(C)C)c(O)c(C(C)(C)C)c1	1%	?	-14%	-6%	-8%
COc1ccc(C2CC(c3cccs3)n3nc(N)nc3N2)cc1 (configuration not stated)	9%	1%	?	?	-2%
COCCCNC(=O)c1cc(-c2cccnc2)nc2ccc(S(=O)(=O)N3CCC(C)CC3)cc12	nt	-1%	-7%	nt	-5%
CN(C)CCCN1C(=O)c2cccc3c([N+](=O)[O-])ccc(c23)C1=O	1.1µM*	-1%	8%	1.4µM*	5%
NC(=O)c1nnn(-c2nonc2N)c1-c1ccc([N+](=O)[O-])cc1	13%	-6%	-3%	-34%	-6%
CC(/C=C1\SC(=S)N(c2ccc(C(=O)O)cc2)C1=O)=C\c1ccccc1	?	0%[0.0958 µM]	nt	-30%	11%[0.0958 µM]
COc1ccc(NC(=O)c2c(NC(=O)C(F)(F)F)sc3c2CCCCC3)cc1	nt	-1%	16µM*	nt	?
CNC(=O)N(O)C1N(/N=C/c2cc(Br)ccc2O)C(=S)SC1(C)C (configuration not stated)	?	nt	nt	16µM*	nt
Cc1ccc(Cn2c(=O)n(CC3CCC(C(=O)N4CCOCC4)CC3)c(=O)c3sccc32)cc1 (configuration not stated)	nt	-2%	-5%	nt	-3%
CCOc1cc(/C=N/Nc2cc(C)nc(-n3nc(C)cc3C)n2)ccc1O	18µM*	?	?	?	?
C=C(C)COc1ccc(-c2n[nH]c(C)c2Oc2ccccc2OC)c(O)c1	-16%	-6%	?	1.6µM*	-28%
CCC(C)c1ccc(C(C)NC(=S)NC2CCCCC2)cc1 (configuration not stated)	2µM*	nt	nt	2.8µM*	nt
Cc1ccc([C@@H]2[C@@H]3C(=O)N(C)C(=O)[C@@H]3[C@]3(C)C(=O)N(Cc4ccc(-c5ccccc5)cc4)CC(=O)N23)o1	2%	nt	nt	23%	nt
Cc1ccc(C(O)c2nc3ccccc3n2C)cc1 (configuration not stated)	10%	nt	nt	0%	nt
CCOC(=O)c1cnc(-n2nc(C)cc2C)nc1Oc1ccccc1F	?	2%[0.0958 µM]	nt	5µM*	4%[0.0958 µM]
Cc1ccc(C(=O)NC(=S)Nc2cccc3nsnc23)cc1	26%	?	13µM*	-18%	-22%
Cc1ccc2ncccc2c1NC(=S)NC(=O)c1ccccc1	25%	-5%	-3%	8.9µM*	1%
SMILES	VP16 counter	Tau fibril FP	Tau fibril ThT	RORgamma inh	Tau fluor counter
O=C1C(Cc2ccccc2)S/C(=N/N=C/c2ccco2)N1c1ccccc1 (configuration not stated)	-22%	8%	-4%	-11%	-4%
CC(C)c1ccc(C2CC(=O)N3CN(Cc4ccco4)CSC3=C2C#N)cc1 (configuration not stated)	2%	?	22µM*	-42%	-24%
CC(NC(=O)CCc1nc2cc(S(=O)(=O)N3CCOCC3)ccc2n1C)c1ccc(S(N)(=O)=O)cc1 (configuration not stated)	9%	nt	nt	-7%	nt
COC(=O)c1c(NC(=O)/C=C/c2ccco2)sc2c1CCC2	-18%	4%	-5%	8%	8%
O=C(NCCO)c1cc2ccccc2cc1O	-4%	5%	-18%	5%	?
O=S(=O)(Nc1nc2ccccc2nc1-[n+]1cccc(N=C([O-])c2ccc(Cl)cc2)c1)c1ccccc1	3%	-6%	16µM*	?	?
S=C(NCc1ccccc1)NCc1ccccc1	-8%	3%	-2%	?	3%
